Compounds with a hit are over-represented: about 1.1% of the library has one in this group of screens.
Casp6 inh = inhibitors of human caspase-6 | P55212 | purified caspase-6, Z-VEID-R110 cleavage fluorescence | inhibition, % at 12.5 µM | 350,000 tested, 0.53% active;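 active = mean inhibition across replicates at least about 35%, with every replicate also reaching that limit, limit read from the data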;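 note: 0% = median of neutral control wells and 100% = no fluorescence left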
Target sequence (P55212 24-179 limits assumed): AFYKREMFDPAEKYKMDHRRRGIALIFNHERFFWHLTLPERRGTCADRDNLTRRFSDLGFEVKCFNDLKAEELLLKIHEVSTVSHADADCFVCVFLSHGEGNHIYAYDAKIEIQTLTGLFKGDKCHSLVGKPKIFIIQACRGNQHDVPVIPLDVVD
Target sequence (P55212 194-293 limits assumed): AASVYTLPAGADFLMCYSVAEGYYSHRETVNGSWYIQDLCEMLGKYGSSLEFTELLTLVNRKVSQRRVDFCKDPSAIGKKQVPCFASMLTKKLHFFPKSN
Keap1 Nrf2 FP = disrupts human Keap1 binding to Nrf2 peptide; 340,000 tested, 0.15% active; Q14145; inhibition, % at 9.4 µM; Keap1 Kelch-Nrf2 peptide fluorescence polarization, 1536-well; in the data active = inhibition above about 12%;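 note: human Keap1 Kelch domain with fluorescein labeled Nrf2 9mer peptide probe; 0% = neutral control wells and 100% = peptide positive control; higher means more block of Keap1 binding to Nrf2 peptide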
NSD2 inh = blocks human histone methyltransferase NSD2; inhibition, % at 12.5 µM; 310,000 tested, 0.54% active; NSD2 peptide methylation, AlphaScreen, 120 min; O96028; AID 743445; in the data active = inhibition above about 50%
LANA DNA inh = blocks KSHV LANA C-terminal domain binding to DNA. MBP-C-LANA/FAM-LBS DNA binding, fluorescence polarization. inhibition, % at 9 µM. 340,000 tested, 0.078% active;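 active = highest replicate inhibition at or above 60% at 9 µM, even if other replicates fall short; inactive = all replicates below 60% inhibition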;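 note: 0% = neutral control wells and 100% = 4 µM acridine orange control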
N-glyco inh = N-linked glycosylation inhibition | D54 ERlucT glycosylation luciferase reporter, 24 h; percent of 100 nM tunicamycin response | reporter increase, % at 12.5 µM | 360,000 tested, 0.23% active;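 active = mean luciferase reporter signal, scaled so untreated is 0 and the glycosylation-blocking control 100, at or above a set limit in every replicate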;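 note: luciferase carries N-glycosylation sites so blocking glycosylation raises the light; 0% = median of neutral control wells and 100% = median of 100 nM tunicamycin wells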
HDAC3 inh = human HDAC3 inhibition; O15379; recombinant HDAC3, fluorogenic peptide/trypsin coupled, fluorescence; inhibition, % at 8.3 µM; 320,000 tested, 0.15% active; AID 2718; in the data active = inhibition above about 26%, passing the limit was not always enough
Active calls of the source: *.

`COc1ccc(NC(=O)CN2C(=O)NC3(CCCCCCC3)C2=O)cc1` gave Casp6 inh 2, Keap1 Nrf2 FP 0, NSD2 inh -3, LANA DNA inh -2 and N-glyco inh 4.
`CN1C(=O)c2cc(NC(=O)Nc3ccc(F)cc3)ccc2OC[C@H]2O[C@H](CC(=O)NC3CCC3)CC[C@@H]21` gave Casp6 inh 2.
Screening C[C@@H]1CN([C@H](C)CO)C(=O)c2cc(C3=CCCC3)cnc2O[C@@H]1CN(C)S(=O)(=O)c1cn(C)cn1 returned Casp6 inh 0.
Cc1cccc(NC(=O)CNC(=O)CCc2nc3sc4c(c3c(=O)[nH]2)CCCC4)c1C was read as Casp6 inh 41*, Keap1 Nrf2 FP 2, NSD2 inh 5, LANA DNA inh 2, N-glyco inh 4 and HDAC3 inh -5.
Screening C#CC[N+](C)(C)CCCCCCCCC returned Casp6 inh -11, Keap1 Nrf2 FP 0, NSD2 inh 2, LANA DNA inh 1, N-glyco inh 30* and HDAC3 inh 4.
C=CCn1c(=O)/c(=C/c2cc(OC)c(OC)c(OC)c2)s/c1=C(/C#N)c1nc2ccccc2n1C was read as Keap1 Nrf2 FP 30*, NSD2 inh -1, LANA DNA inh 29, N-glyco inh -2 and HDAC3 inh 8.
O=C1CN(C(=O)COC(=O)c2ccco2)c2ccccc2N1 was read as Casp6 inh 9, Keap1 Nrf2 FP -7, NSD2 inh -3, LANA DNA inh 0, N-glyco inh 3 and HDAC3 inh 0.
`Cc1ccc(N2C(=O)N(CC(=O)Nc3ccc(C)cc3[N+](=O)[O-])C(=O)C2C)cc1` (stereo unspecified) gave Casp6 inh 3, Keap1 Nrf2 FP -6, NSD2 inh 9, LANA DNA inh -2, N-glyco inh 1 and HDAC3 inh -1.
`CN(C)c1ccc(-c2[nH][nH]c(=O)c2NC(=O)c2ccc3ccccc3n2)cc1` gave Casp6 inh 9 and N-glyco inh 5.
Screening CCc1ccc(/C=N/NC(=O)c2cc(-c3ccncc3)nc3ccccc23)s1 returned Keap1 Nrf2 FP -5, NSD2 inh -1, LANA DNA inh 0, N-glyco inh 30* and HDAC3 inh -1.
`Cc1ccc(S(=O)(=O)N(C)C[C@H]2OCCCC[C@H](C)Oc3ccc(NC(=O)Nc4c(C)noc4C)cc3C(=O)N([C@H](C)CO)C[C@H]2C)cc1` gave Casp6 inh 0.
Screening CCN(CC(=O)Nc1c(F)cccc1F)C(=O)c1ccc(C2SCCS2)cc1 returned Casp6 inh -7, Keap1 Nrf2 FP -1, NSD2 inh -3, LANA DNA inh 1, N-glyco inh 3 and HDAC3 inh 62*.
`O=C1N=C(N2C=CC(=C3C=CNC=C3)C=C2)/C(=C/N=NC(=O)c2ccccc2O)S1` gave Casp6 inh 36*, Keap1 Nrf2 FP 7, NSD2 inh 16, LANA DNA inh 18, N-glyco inh -1 and HDAC3 inh 10.
For O=C(C[C@@H]1C[C@@H]2c3cc(NC(=O)C4CCC4)ccc3O[C@@H]2[C@H](CO)O1)NCc1cccc(F)c1 the results were Casp6 inh -3.
`Cc1c(C(=O)N2CCCC2)oc2c1-c1nn(CC(=O)NCCCOC(C)C)cc1CC2` gave Casp6 inh 9, Keap1 Nrf2 FP 0, NSD2 inh 138*, LANA DNA inh -1, N-glyco inh 0 and HDAC3 inh -3.
Screening COc1ccc(S(=O)(=O)Nc2ccc3c(c2)C(=O)N([C@H](C)CO)C[C@H](C)[C@H](CN(C)C(=O)c2ccccc2)OCCCC[C@@H](C)O3)cc1 returned Casp6 inh -4.
CNC[C@@H]1OCCCC[C@@H](C)Oc2ccc(NS(=O)(=O)c3ccc(Cl)cc3)cc2C(=O)N([C@H](C)CO)C[C@@H]1C was read as Casp6 inh -3.
COc1ccccc1NC(=O)N1CC(=O)N2[C@H](CO)[C@H](c3ccc(-c4ccccc4)cc3)[C@@H]2C1 was read as Casp6 inh -2.
For O=C1NC(=Nc2ccc(O)cc2)S/C1=C/c1ccco1 the results were Casp6 inh 39*, Keap1 Nrf2 FP -2, NSD2 inh -2, LANA DNA inh 0, N-glyco inh 21 and HDAC3 inh 4.
O=C(O)c1cccc(S(=O)(=O)NNc2ccccc2C(F)(F)F)c1 was read as Casp6 inh 40*, Keap1 Nrf2 FP 1, NSD2 inh -2, LANA DNA inh 2, N-glyco inh 0 and HDAC3 inh 3.
Screening CCCC(=O)Nc1ccc2c(c1)C(=O)N(C)[C@H]1CC[C@@H](CC(=O)NCC3CC3)O[C@H]1CO2 returned Casp6 inh 3.
For CC(=O)c1cccc(-c2ccnc3c2CC(C(=O)NCc2ccc(F)c(F)c2)O3)c1 (stereo unspecified) the results were Casp6 inh -1, NSD2 inh -3 and N-glyco inh 34*.
